# Bioassay records as filed in PubChem.
# WRN inhibitor: WRN helicase (human) inhibition; Q14191; AID 651768; hit rate 0.46% among 360,000; Potency, µM (titrated, usually from 114 µM), inactives show at the highest dose activity change, negative = inhibition, actives largely listed as inhibitors; WRN helicase unwinding, fluorescent forked duplex, kinetic; further: potency means the concentration at half of the fitted maximal effect; on the % scale 0 is the no-effect control and ±100 the full control effect; nearly all actives have a fitted effect of over 55% in size
#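 Fluorescence dequenching readout, ex 525 nm/em 598 nm, kinetic mode: forked duplex DNA (100 nM final) with adjacent fluorophore and quencher unwound by WRN (20 nM final) with 2 mM ATP. Compound preincubation 15 min, room temperature.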
# Pol kappa inh: inhibitors of human DNA polymerase kappa. Q9UBT6. hit rate 0.53% among 400,000. Potency, µM (series often up to 107 µM), without a hit: top-dose activity, negative = inhibition, hits mostly inhibitors. AID 588579. purified Pol kappa, fluorescent DNA synthesis assay, 10 min; further: potency means the concentration at half of the fitted maximal effect; on the % scale 0 is the no-effect control and ±100 the full control effect
# Target sequence (Q9UBT6 whole entry, looked up): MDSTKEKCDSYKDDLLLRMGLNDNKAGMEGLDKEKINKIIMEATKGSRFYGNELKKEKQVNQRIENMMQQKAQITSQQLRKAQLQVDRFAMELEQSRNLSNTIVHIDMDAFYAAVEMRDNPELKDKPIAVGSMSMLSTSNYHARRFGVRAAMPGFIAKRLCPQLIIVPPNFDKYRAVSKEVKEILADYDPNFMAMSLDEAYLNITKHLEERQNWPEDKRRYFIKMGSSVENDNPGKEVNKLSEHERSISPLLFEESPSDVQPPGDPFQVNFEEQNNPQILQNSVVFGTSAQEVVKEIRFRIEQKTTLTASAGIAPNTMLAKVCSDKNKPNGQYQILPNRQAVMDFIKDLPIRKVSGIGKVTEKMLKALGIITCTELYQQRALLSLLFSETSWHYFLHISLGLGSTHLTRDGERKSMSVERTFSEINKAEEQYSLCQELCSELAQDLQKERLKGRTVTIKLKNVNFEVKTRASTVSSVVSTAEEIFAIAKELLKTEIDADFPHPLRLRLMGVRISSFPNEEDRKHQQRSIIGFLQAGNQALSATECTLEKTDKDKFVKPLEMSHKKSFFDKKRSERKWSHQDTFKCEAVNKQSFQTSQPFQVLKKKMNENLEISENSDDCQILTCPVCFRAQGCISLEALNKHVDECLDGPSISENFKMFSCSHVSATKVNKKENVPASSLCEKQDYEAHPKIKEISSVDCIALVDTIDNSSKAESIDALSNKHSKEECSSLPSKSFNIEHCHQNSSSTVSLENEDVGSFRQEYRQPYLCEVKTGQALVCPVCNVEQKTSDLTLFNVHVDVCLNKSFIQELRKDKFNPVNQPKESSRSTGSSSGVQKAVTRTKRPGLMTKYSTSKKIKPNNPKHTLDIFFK
#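 Inhibition of 10 nM Pol kappa is measured by a fluorescent read-out at 0 and 10 min following addition of 50 nM substrate (final), with a 15-min room-temperature compound preincubation.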
# POLI inh: DNA polymerase iota (human) inhibition; AID 588590; Pol iota fluorescent replication assay, 10 min; Potency, µM (doses to about 115 µM), for inactives: at the highest dose activity, negative = inhibition, most hits filed as inhibitors; Q9UNA4; hit rate 1% among 390,000; further: potency means the concentration at half of the fitted maximal effect
#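 Pol iota at 10 nM preincubated 15 min with compounds at room temperature; reaction started with fluorescent substrate, 50 nM final. Fluorescence read kinetically at 0 and 10 min; buffer-only wells as negative control.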
# PI5P4K alpha inh: blocks human PI5P4K alpha kinase activity. P48426. PI5P4Kalpha enzyme, ADP-Glo luminescence, 60 min; active compounds read low. max response, %. hit rate 1.2% among 330,000. AID 652105; active means max response of -50% or lower; inconclusive means between -30% and -50%; inactive means -30% or higher; further: value at the top dose of about 77 µM; on the % scale 0 is the no-effect control and ±100 the full control effect
#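 qHTS, 1536-well: enzyme/substrate mix, compound by pin tool, 5 microM ATP final; RT 60 min; ADP-Glo reagents 1 (45 min) then 2 (30 min); luminescence.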
# POLB inh: blocks human DNA polymerase beta activity | P06746 | Pol beta primer extension/strand displacement, fluorescence kinetic | Potency, µM (top dose mostly 114 µM), inactives show at the top dose activity change, negative = inhibition, usual class: inhibitors | hit rate 1.3% among 340,000; further: potency means the concentration at half of the fitted maximal effect; on the % scale 0 is the no-effect control and ±100 the full control effect
#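 Values derive from four-parameter Hill fits of normalized kinetic data: reads at 0 and 10 min following addition of 50 nM substrate to 10 nM Pol beta preincubated 15 min with compound.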
# Pol eta inh: blocks human DNA polymerase eta activity; Potency, µM (titrated, usually from 114 µM), for inactives: at the highest dose activity change, negative = inhibition, hits mostly inhibitors; hit rate 1.2% among 390,000; AID 588591; Q9Y253; recombinant Pol eta, fluorescent DNA replication assay; further: potency means the concentration at half of the fitted maximal effect; on the % scale 0 is the no-effect control and ±100 the full control effect
#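 Pol eta (10 nM) was preincubated with compounds for 15 min at room temperature, after which fluorescent replication substrate (50 nM final) was added to start the reaction. Fluorescence was read kinetically at 0 and 10 min.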
# Starred values were filed as active, the others as inactive; ? = inconclusive; · = no result given; ! = not confirmed by another sample; [ ] = remark or other dose. Sampled rows, rich in hits. Any-hit rate of the full collection: about 2.8%. Unless noted, the call rests on the fitted dose curve; in most records, active means well fitted curve in the direction sought with a large enough effect; inconclusive means small, poorly fitted or top-dose-only effect, or another doubt; inactive means no such curve, though single readings can be large; an effect the other way counts as inactive or inconclusive.
SMILES,WRN inhibitor,Pol kappa inh,POLI inh,PI5P4K alpha inh,POLB inh,Pol eta inh
Cc1ccc(S(=O)(=O)c2nc(-c3ccco3)oc2SCC(C)C)cc1,·,1%,-22%,·,-9%,-8%
COc1ccc(C(=O)COC(=O)/C=C/c2ccco2)cc1F,-5%,?,35µM*,-28,·,?
C[C@H](Cc1ccc(O)c(O)c1)[C@@H](C)Cc1ccc(O)c(O)c1,·,1.7µM*,1.8µM*!,·,0.79µM*,3.2µM*
CCc1nc2cccnc2n1-c1ccc(CC(=O)O)cc1,-1%[11.6 µM],-24%,64%,-16,-1%,50µM*
CCOC(=O)c1c2c([nH]c(=S)c1C#N)CCCC2,-27%,-17%,?,?,?,79µM*
CC(NC(=O)Nc1ccc(O)cc1)(C(F)(F)F)C(F)(F)F,-2%[57.1 µM],-21%,11µM*,18,-1%,-8%
COc1cc(C2CC(=O)Nc3c2c(=O)n(C)c2ncnn32)cc(OC)c1OC (stereo unspecified),·,-7%,50µM*,·,-12%,-4%
COc1cccc(C(=O)Nc2ccccc2)c1,-2%,-6%,20%,-9,22%,-10%
CCCCN(CCCC)c1ccc(C(=O)c2ccccc2C(=O)O)c(O)c1,-9%,-6%,-43%,·,89µM*,-2%
Cc1ccc2c(nc3s/c(=C/c4cccs4)c(=O)n32)c1C,-24%,?,?,?,32µM*,20µM*
CC(C)n1c(=S)[nH]c2c1c(=O)[nH]c(=O)n2C,89µM*,-13%,19%,-76*,21%,-19%
CCOC(=O)C1=C(C)N(CCCC(=O)O)C(=O)NC1c1ccc(Cl)cc1 (stereo unspecified),3%,-3%,-26%,-93*,1%,-2%
C#Cc1ccc([C@@H]2C=C(C(=O)NCc3ccccc3)O[C@H](OCC)[C@H]2CCCO)cc1,-6%,-3%,4%,0,-7%,-10%
Cc1c(Cl)cccc1NC(=O)CCS(=O)(=O)c1ccc(Br)s1,·,?,-16%,·,50µM*,-7%
Cc1cc(C(=O)COC(=O)c2ccc(NC(=O)CC#N)cc2)c(C)n1CCc1ccc(F)cc1,-12%,-21%,-14%,?,·,-27%
O=C(COC(=O)c1cc(-c2ccc(Cl)s2)nc2ccccc12)NCc1ccco1,35µM*,-10%,?,?,1%,20µM*
COC(=O)CCCC1=CC2=CC(=O)C(C)(OC(=O)c3cccs3)C(=O)C2=CN1c1ccc(OC)cc1 (stereo unspecified),-7%,-23%,61%,-9,0%,-10%
O=[N+]([O-])c1cc(-c2ccc(/C=N/n3cnnc3)o2)ccc1Cl,1%,-27%,-24%,2,-1%,-5%
CC(=O)N[C@@H](C=O)[C@@H](O)[C@H](O)[C@H](O)CO,·,-9%[60.1 µM],·,·,·,·
C=CCn1c(SCC(=O)NC(=O)NCc2ccco2)nc2sc(C)c(C)c2c1=O,-10%,-15%,?,-5,0%,?
CC(C)(C)C(=O)CSc1n[nH]c(-c2ccccc2)n1,·,-10%,-16%,·,·,·
O=C(Nc1ccc2cn[nH]c2c1)c1c(Cl)cccc1Cl,-6%,-9%,16%,-24,-8%,-10%
Cc1cccc(NC(=O)C2CCCN(S(=O)(=O)c3cnc[nH]3)C2)c1C (stereo unspecified),·,-22%,14%,·,0%,-7%
O=C(O)/C=C/C(=O)c1c(-c2ccccc2)[nH]c2ccccc12,-34%,-2%,2.5µM*,-6,-17%,?
COc1ccc2[nH]c3nc(SCC(=O)Nc4ccc5c(c4)OCO5)nnc3c2c1,-17%,-3%,?,-2,22µM*,?
SMILES,WRN inhibitor,Pol kappa inh,POLI inh,PI5P4K alpha inh,POLB inh,Pol eta inh
O=C(O)c1ccc2c(c1)C(=O)N(CCc1ccccc1)C2=O,0%,-13%,24%,-65*,19%,-24%
O=Cc1cccn1-c1cccc([N+](=O)[O-])c1,2%,-2%,13%,?,?,7%
Cc1ccc(-c2c(C(=O)N/N=C/c3cccnc3)nnn2-c2nonc2N)cc1,-1%,1%,14%,1,1%,-11%
CCc1cccc(N2C(=O)CSC23C(=O)N(Cc2ccccc2F)c2ccccc23)c1 (stereo unspecified),·,-5%,-5%,·,1%,-18%
NC(=O)C(=CNc1nc(-c2ccc(Cl)c(Cl)c2)cs1)C(N)=O,·,·,·,·,1.4µM*,·
CCOCCCNC(=O)c1ccc(Cn2c(=S)[nH]c3c([nH]c4ccc(OC)cc43)c2=O)cc1,-13%,-8%,-20%,0,-18%,-8%
O=C(COc1c(Br)cc(Br)c2cccnc12)Nc1ccccc1F,-7%,-30%,-27%,?,4.5µM*,?
CCN(CC)c1ccc(/C=C2/C(=O)ON=C2C)cc1,-16%,-11%[60.1 µM],?,-1,7%,14%
N#Cc1ccccc1Cn1c(=O)n(CCCC(=O)NCc2ccccc2Cl)c(=O)c2ccccc21,·,-60%,89µM*,·,1%,-10%
O=C(CSc1nc2c([nH]c3ccccc32)c(=O)n1-c1ccccc1F)Nc1ccccc1C(F)(F)F,·,-6%[60.1 µM],13%,·,5%,-14%
O=C(O)CCCN1C(=O)C2C3C=CC(C2C1=O)C1C(=O)N(CCCC(=O)O)C(=O)C31 (stereo unspecified),-24%,-10%,70%,-1,14%,-11%
C=CCOc1ccc(-c2n[nH]c(=S)o2)cc1,-3%,1%,156%,-60*,27%,-18%
CN(C)c1ccc(/C=C/c2c(F)cnc3ccccc23)cc1,·,-9%,16%,·,·,·
O=C(NCc1ccco1)[C@@H]1CSC2c3ccccc3C(=O)N21 (stereo partly specified),-28%,?,20µM*,?,-27%,14µM*
Clc1ccc(/C=C\c2nccc3c2[nH]c2ccccc23)cc1,6%,1%,95%,2,29%,-24%
CCOC(=O)C1=C[C@@H](C(C)(C)C)N(S(=O)(=O)c2ccc([N+](=O)[O-])cc2)[C@H]1c1ccccc1,0%,·,·,-3,·,·
COC(=O)c1cc(COc2ccc3c4c(c(=O)oc3c2)CCCC4)c(C)o1,-5%,-3%,-12%,·,-1%,-9%
CCC(C(=O)NC(C)(C)C)n1c(C(c2ccccc2)c2ccccc2)nc2ccccc21 (stereo unspecified),5%,·,·,-8,·,·
N#C/C(=C\c1ccc(OC(=O)c2cccs2)cc1)c1nc2ccccc2[nH]1,?,-44%,34%,-13,35µM*,?
CC1=C(C(=O)OCc2ccccc2)C(c2cccs2)NC(=O)N1CCCC(=O)O (stereo unspecified),-21%,-7%,?,-66*,?,-5%
